The source of these data is ChEMBL document CHEMBL3988442, “University of Dundee, Small-Polar-MMV Screening Library” (2021).

The target in assay [1] is T1, Aspartate--tRNA(Asp/Asn) ligase (Mycobacterium tuberculosis (strain ATCC 25618 / H37Rv)) (UniProt P9WFW3). Note: in the data most compounds retested in dose-response had high values.
T1 sequence (whole entry): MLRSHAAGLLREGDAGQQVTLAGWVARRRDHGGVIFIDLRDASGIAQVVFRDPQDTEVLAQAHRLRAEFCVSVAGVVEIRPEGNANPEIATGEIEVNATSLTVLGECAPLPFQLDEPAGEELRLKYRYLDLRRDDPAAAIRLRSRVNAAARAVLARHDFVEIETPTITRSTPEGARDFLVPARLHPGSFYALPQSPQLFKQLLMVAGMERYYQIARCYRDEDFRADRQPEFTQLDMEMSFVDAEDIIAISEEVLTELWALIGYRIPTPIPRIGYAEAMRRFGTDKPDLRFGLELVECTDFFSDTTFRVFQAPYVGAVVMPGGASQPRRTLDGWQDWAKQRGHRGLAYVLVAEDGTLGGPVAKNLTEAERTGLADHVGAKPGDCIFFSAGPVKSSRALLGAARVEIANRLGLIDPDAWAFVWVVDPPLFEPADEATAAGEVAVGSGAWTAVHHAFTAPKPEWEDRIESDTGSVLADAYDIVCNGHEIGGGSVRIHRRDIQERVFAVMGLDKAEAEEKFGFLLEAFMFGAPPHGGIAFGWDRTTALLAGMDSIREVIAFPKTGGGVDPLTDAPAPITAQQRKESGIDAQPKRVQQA
In words: Assay for Asp RNA synthetase-1 from Mycobacterium tuberculosis. The format is functional. Further details: scale not given: direction of the effect not stated beside the values. To be noted: 30 µM.

Assay [2] has as its target Shiga toxin 2 (Escherichia coli O157:H7) (UniProt P09385+P09386). In words: E. coli 0.157:H7 Shiga Toxin SOP - stx2 screening assay. Type of assay: functional. More on the design: scale not given: direction of the effect not stated beside the values. To be noted: 30 µM.

Regarding `O=C(c1cccn1Cc1cccs1)N1CCN(C(=O)C2CC2)CC1`, the results for the Percent Effect in assay [1] and in assay [2] were 4.89% and -4.84%, respectively.

On to `CC(C)c1nc(CN(C)C2CCN(CCNS(C)(=O)=O)C2)no1` (configuration not stated), for which the Percent Effect in assay [1] was 0.0463%; in assay [2], -26.6%.

In the case of `Cc1n[nH]c(=O)c2c(NC(=O)CN3CCOC(C)C3)oc(C)c12` (configuration not stated), the Percent Effect is -3.61% in assay [1] and -52.2% in assay [2].

With `CC(C)c1nccn1C1CCCN(C(=O)c2ccnc(N(C)C)c2)C1` (configuration not stated), the Percent Effect was 2.16% in assay [1] and -29.7% in assay [2].

With `CS(=O)(=O)NCC1CCCCN1C(=O)Nc1cccnc1N1CCCC1` (configuration not stated), the results for the Percent Effect in assay [1] and in assay [2] were -2.73% and 4.39%, respectively.

For `CCO[C@@H]1CO[C@@]2(CCCN(Cc3scnc3C)C2)C1`, the results for the Percent Effect in assay [1] and in assay [2] were -7.13% and -25%, respectively.

On to `COC(C(=O)N1CCN(c2cccc(Cl)c2)C(=O)C1)c1ccccc1` (configuration not stated), for which the Percent Effect in assay [1] was 0.0112%; in assay [2], -0.212%.

On to `Cc1nc(C(=O)N2CCc3c(nc(-c4ccncc4)[nH]c3=O)C2)cs1`, for which the Percent Effect is 0.783% in assay [1] and 13.5% in assay [2].

In the case of `Cc1nn(C)c(C)c1CNCc1ccnc(N2CCOCC2)c1`, the Percent Effect in assay [1] was -2.46%; in assay [2] it was -9.51%.

With `CC(O)CN1CCC(CNCc2ccccc2Br)CC1` (configuration not stated), the Percent Effect is 1.21% in assay [1] and -20.4% in assay [2].

With `c1ccc(OC[C@]23COC[C@H]2CN(c2ncccn2)C3)nc1`, the Percent Effect was 1.95% in assay [1] and -23.2% in assay [2].

Regarding `CCC(=O)N1CCC(O)(c2ncc(OC)nc2OC)CC1`, the Percent Effect came to 1.66% in assay [1] and 16.1% in assay [2].

As to `CCNS(=O)(=O)c1ccc(C)c(C(=O)N(C)Cc2ccco2)c1`, the Percent Effect in assay [1] worked out at 2.92%; in assay [2], 0.315%.

Consider `Cc1ccc(C(=O)N2CCn3cc(CN(C)Cc4ccco4)nc3C2)o1`, for which the Percent Effect in assay [1] was -0.889%; in assay [2] it was -35.1%.

With `CC(=O)N1CCC(Oc2ccc(Cl)cn2)CC1`, the Percent Effect was -6.73% in assay [1] and -4.66% in assay [2].

Turning to `CCc1noc(C(C)N2CCC(C(=O)Nc3cnn(CC)c3)CC2)n1` (configuration not stated), the figures for the Percent Effect in assay [1] and in assay [2] were -3.65% and -12.4%, respectively.

With `Cc1cnn(CC2CCCN2C(=O)c2cn(-c3ccccc3)nc2C)c1` (configuration not stated), the Percent Effect in assay [1] came out at 4.47%; in assay [2] it was 14.6%.

Turning to `CN(C)S(=O)(=O)N1CCC2(COCc3cnc(-c4ccccc4)nc32)C1` (configuration not stated), the values for the Percent Effect in assay [1] and in assay [2] were -4.48% and -12.6%, respectively.

In the case of `COc1ccc(CN2C[C@@H]3COC[C@]3(CN(C)C)C2)cc1`, the Percent Effect worked out at 2.52% in assay [1] and 3.85% in assay [2].

Turning to `COc1ccc2c(ccn2CCC(=O)O)c1`, the figures for the Percent Effect in assay [1] and in assay [2] were -2.82% and -49%, respectively.

Take `CCNC(=O)c1ccc2c(c1)nc1n2CCN(Cc2ccco2)C1`: the Percent Effect is 3.83% in assay [1] and -56% in assay [2].

As for `Cc1nc(-c2ccco2)ccc1C(=O)N1CCCC1Cn1cccn1` (configuration not stated), the Percent Effect turned out to be 0.0146% in assay [1] and 15.5% in assay [2].

With `O=C1NC(c2ccccc2)=N[C@@]12CC[C@@H]1CN(Cc3ccccc3)C[C@@H]12`, the Percent Effect in assay [1] is 0.728%; in assay [2], -14.6%.

Turning to `CS(=O)(=O)CC(=O)N1C[C@@H]2COC[C@]2(c2nnc(C3CC3)o2)C1`, the Percent Effect in assay [1] was -1.72%; in assay [2] it was -40.1%.

Consider `FC(F)(F)Cn1ccnc1CN1CCOC(Cn2cccn2)C1` (configuration not stated), for which the Percent Effect is 1.38% in assay [1] and 8.38% in assay [2].

With `c1nc(CCC2CCCN2)cc(N2CCCOCC2)n1` (configuration not stated), the Percent Effect is -5.88% in assay [1] and -10.1% in assay [2].

As for `CNC(=O)CCNC(=O)c1cccc(Cn2nc(C)cc2C)c1`, the Percent Effect in assay [1] is -3.31%; in assay [2], -15.4%.

`Cc1nn(C)c(C)c1C(C)NC(=O)Nc1cccnc1N1CCCC1` (configuration not stated): the Percent Effect is -3.63% in assay [1] and 10.7% in assay [2].

`CCc1nc(C)ncc1C(=O)N1CCCC(n2nc(C)nc2C)C1` (configuration not stated): the Percent Effect is -3.03% in assay [1] and 0.321% in assay [2].

As to `Cc1cc(C)cc(C2(C(=O)NC(C)Cn3ccnc3)CC2)c1` (configuration not stated), the values for the Percent Effect in assay [1] and in assay [2] were -2.37% and -14.1%, respectively.

As for `COc1ccc(CN2CCC3(CC2)NC(=O)CC3c2ccncc2)cc1` (configuration not stated), the Percent Effect turned out to be 5.29% in assay [1] and 9.6% in assay [2].

Consider `Cc1nc(C)c(C(=O)NCCNc2ncccc2C#N)s1`, for which the figures for the Percent Effect in assay [1] and in assay [2] were 0.324% and -20.6%, respectively.

On to `Cc1ccc(CN2CCC[C@]3(C(=O)O)CN(c4ncccn4)C[C@@H]3C2)o1`, for which the figures for the Percent Effect in assay [1] and in assay [2] were 7.77% and -25.5%, respectively.

In the case of `Cc1cnn(CC2CN(c3ncnc4ccccc34)CCO2)c1` (configuration not stated), the results for the Percent Effect in assay [1] and in assay [2] were -7% and 6.94%, respectively.

With `Cc1cc(C)n(CC2CN(CC(=O)Nc3c(C)n[nH]c3C)CCO2)n1` (configuration not stated), the Percent Effect in assay [1] is -0.486%; in assay [2], 6.68%.

Turning to `CCc1ccc(CNC(=O)N2CCN(Cc3cc(C)no3)CC2)s1`, the Percent Effect in assay [1] came out at 12%; in assay [2], 27%.

Consider `Cc1cnn(CC(C)NCc2ccc(-n3cccn3)cc2)c1` (configuration not stated), for which the figures for the Percent Effect in assay [1] and in assay [2] were -3.68% and -40%, respectively.

For `OC(CN1CCOCC1)CN1CCc2c(ncn2C2CC2)C1` (configuration not stated), the Percent Effect in assay [1] was -8.33%; in assay [2] it was -43.3%.

For `CCc1ccc(CN2CCC3(CC2)NC(=O)CC3c2ccncc2)o1` (configuration not stated), the Percent Effect is 7.7% in assay [1] and -9.95% in assay [2].

On to `NC[C@H]1CC[C@H](C(NC(=O)c2ccccc2)c2ccccn2)CC1` (some centres not stated), for which the figures for the Percent Effect in assay [1] and in assay [2] were 1.63% and -25.2%, respectively.

For `CCOC(=O)c1sc2ccsc2c1CN`, the results for the Percent Effect in assay [1] and in assay [2] were -0.321% and 42.1%, respectively.

As to `Cn1cc(CCNC(=O)NC2CCS(=O)(=O)C2)cn1` (configuration not stated), the Percent Effect is 2.01% in assay [1] and -8.38% in assay [2].

As for `CN(C)C(CNC(=O)c1cccc(-n2cnnn2)c1)c1ccccc1Cl` (configuration not stated), the values for the Percent Effect in assay [1] and in assay [2] were 3.08% and -14.9%, respectively.

With `COc1cccc(CC(=O)N2CCc3ncnc(NC(C)C)c3CC2)c1`, the Percent Effect was -0.351% in assay [1] and -3.19% in assay [2].

Regarding `Cn1ccnc1-c1cccc(NC(=O)NCCN2CCOCC2)c1`, the Percent Effect in assay [1] is 4.54%; in assay [2], -60.9%.

As to `COCC1CC2(CCN(Cc3cnn(C)c3)CC2)CN1c1ncccn1` (configuration not stated), the Percent Effect in assay [1] is -0.238%; in assay [2], -22.6%.

With `CCc1nc(C2CCCN2C(=O)CCc2cccs2)no1` (configuration not stated), the Percent Effect is -0.641% in assay [1] and 24% in assay [2].

With `O=C1OCCN1CCOc1nc(-c2ccccc2Cl)no1`, the Percent Effect in assay [1] was -7.33%; in assay [2], -14.8%.

Regarding `Cc1ccc(C(=O)N2CCC3(CC2)COC(COc2ccccn2)C3)o1` (configuration not stated), the Percent Effect in assay [1] was 4.9%; in assay [2], 5.7%.

Consider `CCn1c(=O)nc2n1C(=O)N(c1cccc(Cl)c1)C2`, for which the Percent Effect in assay [1] was 0.929%; in assay [2] it was -43.9%.

As to `CCOc1ccc(NC(=O)c2cnc(N3CCCC3)nc2C)cc1`, the Percent Effect in assay [1] is -4.56%; in assay [2] it was -10.5%.
